Shiga toxin inh = Shiga toxin inhibition | Vero cells, Shiga toxin protein synthesis inhibition reporter | inhibition, % at 38.7 µM | actives 9.2% (n = 290,000) | AID 2315; in the data active = inhibition mostly above about 28%, no sharp cut-off; inactive = mostly below about 43%; note: 0% is about no effect
Sm TGR block = inhibitors of Schistosoma mansoni thioredoxin glutathione reductase | Q962Y6 | purified TGR, DTNB reduction, TNB absorbance 405 nm | Potency, µM (doses to about 114 µM), for the others: top-dose activity change, negative = inhibition, actives largely listed as inhibitors | actives 3% (n = 360,000); note: potency is the fitted concentration of half-maximal effect; % is set by controls: 0 for no effect and ±100 for the full control effect; nearly all actives have a fitted effect of over 60% in size
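TGR 20 nM + NADPH 100 uM (dispensed conc.), cpd preinc 15 min RT; start with NADPH (500 uM addition) then DTNB (15 mM addition). Kinetic TNB absorbance, 405 nm filter. Four-parameter Hill fit across titration.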
NS1 inh = inhibitors of influenza NS1 protein function; actives 0.4% (n = 270,000); Potency, µM (series often up to 46.1 µM), without a hit: at the top dose activity, positive = more growth; AID 2326; calls by dose curve; note: potency is the fitted concentration of half-maximal effect; actives are rising curves; nearly all actives have a fitted effect of over 50% in size
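In this qHTS, NS1 from influenza A is expressed in budding yeast, where it slows growth. Cells are switched from glucose to 2% galactose medium (pH 6.0, -URA), treated with compound, and growth recovery is read at OD600.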
CHX counter = affects cycloheximide protein synthesis inhibition readout, counter-screen | AID 2314 | max response, % | cell reporter, cycloheximide protein synthesis inhibition counterscreen | actives 12% (n = 300,000); in the data active = max response mostly above about 13%, no sharp cut-off; inactive = mostly below about 14%; note: read at 38.3 µM for the half of the compounds with a filed dose; 0% is about no effect
Pf growth 96h = P. falciparum growth inhibition at 96 hour, primary screen for plastid delayed-death inhibitors; Potency, µM (top dose mostly 28.7 µM), inactives show at the top dose activity change, negative = inhibition, usual class: inhibitors; actives 6.9% (n = 320,000); P. falciparum luciferase reporter growth, 96 h; note: potency is the fitted concentration of half-maximal effect; % is set by controls: 0 for no effect and ±100 for the full control effect
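Luminescence readout: decreased luciferase signal marks inhibited growth of reporter-expressing P. falciparum in infected red cells (2% hematocrit, 0.05% parasitemia final), exposed to compound two generations (96 h, 37 C, 5% CO2).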
Pf growth 48h = P. falciparum growth inhibition at 48 hours (one generation). actives 5.9% (n = 310,000). P. falciparum luciferase growth in erythrocytes, 48 h. AID 504832. Potency, µM (doses to about 28.7 µM), for inactives: at the top dose activity change, negative = inhibition, actives largely listed as inhibitors; note: potency is the fitted concentration of half-maximal effect; % is set by controls: 0 for no effect and ±100 for the full control effect
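Cell-based growth assay: transgenic P. falciparum expressing firefly luciferase, cultured in red cells within RPMI 1640 containing 0.5% w/v Albumax, 24 mM bicarbonate and gentamycin. A drop in luciferase activity indicates inhibition.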
The depositor's hits bear a star; [ ] = remark or other dose. Compounds with a hit are over-represented: about 21% of the library has one in this group of screens. Unless noted, calls come from the whole dose curve; as a rule, active = well fitted curve in the direction sought with a large enough effect; inconclusive = small, poorly fitted or top-dose-only effect, or another doubt; inactive = no such curve, though single readings can be large; an effect the other way counts as inactive or inconclusive.

CN(C)c1ccc(/C=N/NC(=O)c2cccc(C(=O)N/N=C/c3ccc(N(C)C)cc3)n2)cc1 was read as Shiga toxin inh -17.1, Sm TGR block 0.4%[57.1 µM], NS1 inh 0.7%, CHX counter -3.6, Pf growth 96h inconclusive and Pf growth 48h 11.1%.
`Clc1ccccc1C(Nc1cnccn1)Nc1cnccn1` gave NS1 inh -2.8%.
Screening CCCCNC(=O)c1cc(-c2ccc(F)cc2)on1 returned Shiga toxin inh 51.8*, Sm TGR block -3.6%, NS1 inh -4.2%, CHX counter 34.7*, Pf growth 96h -34.5% and Pf growth 48h 112.1%.
`OCC1CCCN(Cc2cn(Cc3ccccc3)nc2-c2cc3ccccc3o2)C1` (configuration not stated) gave Shiga toxin inh 9.2, Sm TGR block inconclusive, NS1 inh -0.8%, CHX counter -2.0, Pf growth 96h -20.8% and Pf growth 48h 14.7µM*.
For Cc1ccc(NC(=O)CCN2C(=O)c3ccccc3C2=O)cc1 the results were Shiga toxin inh 4.7, Sm TGR block -0.3%, NS1 inh -12.4%, CHX counter 12.1, Pf growth 96h 11.7µM* and Pf growth 48h 3.2%.
COc1ccccc1NC(=O)NCC1CC1(Cl)Cl (configuration not stated) was read as Shiga toxin inh -1.0, Sm TGR block 5.8%, NS1 inh -25.4%, CHX counter -0.8, Pf growth 96h inconclusive and Pf growth 48h -10.7%.
Screening O=C(CCC1CCCN(C(=O)c2ccc3c(c2)OCCO3)C1)NCc1ccccc1F (configuration not stated) returned Shiga toxin inh 77.1*, Sm TGR block 12.6%, NS1 inh -3.8%, CHX counter 48.4*, Pf growth 96h inconclusive and Pf growth 48h 106.6%.
Screening CC(C)C[C@H](NC(=O)CN(C)C(=O)[C@H](Cc1ccccc1)NC(=O)[C@H](Cc1ccccc1)NC(=O)[C@H](CCC(N)=O)NC(=O)[C@H](CCC(N)=O)NC(=O)[C@@H]1CCCN1C(=O)[C@H](CCCCN)NC(=O)[C@@H]1CCCN1C(=O)[C@@H](N)CCCN=C(N)N)C(=O)N[C@@H](CCS(C)(=O)=O)C(N)=O returned Shiga toxin inh 19.0 and CHX counter 5.3.
Screening Cc1ccc(S(=O)(=O)/N=C(/Nc2c(C)n(C)n(-c3ccccc3)c2=O)c2ccccc2)cc1 returned Shiga toxin inh 0.7, Sm TGR block -7.4%, NS1 inh -0.8%, CHX counter -1.4, Pf growth 96h -2.5% and Pf growth 48h 3.1%.
Screening Cn1c(CO)cnc1SCc1ccc(Cl)cc1 returned Shiga toxin inh 24.7, Sm TGR block 0.1%, NS1 inh -7.4%, CHX counter 20.3*, Pf growth 96h -3.7% and Pf growth 48h 22.4%.
For O=c1oc(-c2cccc([N+](=O)[O-])c2)nc2ccccc12 the results were Sm TGR block -1.0%, NS1 inh -15.2%, CHX counter -3.7, Pf growth 96h inconclusive and Pf growth 48h 25.4%.
O=C(O)c1ccc(N=Nc2c(O)[nH]c3ccccc23)cc1 was read as Shiga toxin inh 56.1*, Sm TGR block -10.8%, NS1 inh 2.8%, CHX counter 38.7*, Pf growth 96h inconclusive and Pf growth 48h inconclusive.
For COc1cc(-c2nc3oc4ccccc4c(=O)c3c(=O)n2Cc2ccco2)cc(OC)c1OC the results were Shiga toxin inh 40.0*, Sm TGR block inconclusive, NS1 inh -17.1%, CHX counter 21.6*, Pf growth 96h inconclusive and Pf growth 48h inconclusive.
Screening CC(=O)NNC(=O)CCn1nnc2ccccc21 returned Shiga toxin inh -8.5, Sm TGR block 17.5%, NS1 inh 3.1%, CHX counter -2.7, Pf growth 96h inconclusive and Pf growth 48h 5.1%.
Screening O=C(NCCc1ccccc1)C1CCN(c2ncnc3c2nc2n3CCCCC2)CC1 returned Sm TGR block -2.9%.
`O=C(COC(=O)c1ccccc1Nc1ccccc1)NCc1ccccc1Cl` gave Shiga toxin inh -5.1, Sm TGR block 0.6%, NS1 inh -8.3%, CHX counter -2.5, Pf growth 96h 13.1µM* and Pf growth 48h -13.5%.
For COc1ccc2c(c1)CC/C(=C\c1ccc(OC)c(Cn3cccn3)c1)C2=O the results were Shiga toxin inh 23.3, Sm TGR block -1.2%, NS1 inh -51.0% and CHX counter 25.9.
`O=C(COc1ccc2cc(Br)ccc2c1Br)N1CCOCC1` gave Shiga toxin inh 29.9*, Sm TGR block -1.2%, NS1 inh -35.9%, CHX counter 28.6*, Pf growth 96h -2.7% and Pf growth 48h 17.0%.
`N#C/C(=C\c1ccc(O)cc1)C(=O)NCc1ccccc1` gave Shiga toxin inh -4.8, Sm TGR block -1.0%, NS1 inh -4.1%, CHX counter 1.8, Pf growth 96h 3.1% and Pf growth 48h 10.5%.
COc1ccccc1NC(=O)Nc1nn(C)c2cccc(OC)c12 was read as Shiga toxin inh 2.6, Sm TGR block 8.8%, NS1 inh -40.3%, CHX counter 0.5, Pf growth 96h 11.7µM* and Pf growth 48h inconclusive.
For CCn1nccc1C(=O)Nc1ccc(C(=O)OC(C)C)cc1 the results were Sm TGR block 16.0%, NS1 inh -21.2%, CHX counter 24.3*, Pf growth 96h 7.4% and Pf growth 48h 25.8%.
`Cc1cccc(S(=O)(=O)Nc2ccc(-c3nc4ccc(C)cc4s3)cc2)c1` gave Shiga toxin inh 73.7*, Sm TGR block 1.3%, NS1 inh 18.4%, CHX counter 82.5*, Pf growth 96h inactive and Pf growth 48h 284.5%.
`Oc1cccc2ccc(Nc3ccccn3)nc12` gave Shiga toxin inh active, Sm TGR block 3.5%, NS1 inh -81.9%, CHX counter 113.0* and Pf growth 48h 0.37µM*.
`COC(=O)CCSc1cc(NCCOC(C)=O)c([N+](=O)[O-])c2nonc12` gave Shiga toxin inh 4.5, Sm TGR block -7.8%, NS1 inh -13.3%, CHX counter -5.2, Pf growth 96h 46.2% and Pf growth 48h -23.9%.
For c1ccc2[nH]ccc2c1 the results were Pf growth 96h -17.8% and Pf growth 48h -11.5%.
O=C(CSc1ncnc2c1oc1ccccc12)NCc1ccco1 was read as Shiga toxin inh 51.4*, Sm TGR block 28.2µM*, NS1 inh -1.6%, CHX counter 30.1*, Pf growth 96h -24.0%[5.75 µM] and Pf growth 48h 0.0%.
`COc1ccc(NC(=O)CSc2ccc(-c3ccco3)nn2)cc1` gave Shiga toxin inh 13.5, Sm TGR block 14.1µM*, NS1 inh 10.5%, CHX counter 9.1, Pf growth 96h -10.6% and Pf growth 48h 10.7%.
For CCc1ccccc1NC(=O)c1ncoc1-c1ccco1 the results were Sm TGR block -0.3%.
Cc1ccc(S(=O)(=O)NCc2ccccc2)cc1C(=O)NC1CCC(C)CC1 (configuration not stated) was read as Shiga toxin inh 54.6*, Sm TGR block -10.6%, NS1 inh 9.2%, CHX counter 11.9*, Pf growth 96h 33.2% and Pf growth 48h -2.1%.
